Measured values as given in PubChem BioAssay.
For some of these results: Measured potencies and affinities stand elsewhere. The source made the active and inactive calls.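 The calls were made as follows, unless noted: active = earlier screen potentiator hit that boosts the TRPC4 ion channel at some dose, with a dose response; inactive = no potentiation, no dose response, or not a prior hit.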

Assays:
[1] = tested on: TRPC4 beta (transient receptor potential cation channel C4), mouse; assay: activators of mouse TRPC4 channel, confirmation, cell-based, Fluo4 calcium, HEK293 TRPC4beta/mu-opioid, duplicates, 10 µM (AID 2426;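 active = fluorescence ratio normalized to control raised more than 50% in primary screen plus both repeat runs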); settings: Fluo4 calcium fluorescence, at 10 µM; hits give high values
[2] = tested on: transient receptor potential cation channel C4 beta (TRPC4), mouse; assay: activators of mouse TRPC4 channel, confirmation, cell-based, second round, Fluo4, HEK293 TRPC4beta/mu-opioid, 1 µM (AID 2461;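 active = primary screen active and over 50% activation in each of two duplicate runs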); settings: Fluo4 calcium fluorescence, at 1 µM; hits give high values
[3] = tested on: TRPC4 (transient receptor potential cation channel C4 beta), mouse; assay: positive allosteric modulators of mouse TRPC4, confirmation, cell-based, second round, Fluo-4, HEK293 TRPC4beta/mu-opioid, 1 µM (AID 2554;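 active = primary screen hit whose fluorescence ratio, in both repeats, exceeds the weak agonist control mean by 3 SD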); settings: DAMGO EC20, Fluo-4 calcium flux, at 1 µM; hits give high values
[4] = tested on: TRPC4 beta (transient receptor potential cation channel C4), mouse; assay: positive allosteric modulators of mouse TRPC4, confirmation, cell-based, Fluo-4, HEK293 TRPC4beta/mu-opioid (AID 2555;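 active = primary screen hit whose calcium fluorescence ratio, in both repeats, exceeds the weak agonist control mean by 3 SD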); settings: DAMGO EC20, Fluo-4 calcium flux, at 10 µM; hits give high values
[5] = molecular target: Short transient receptor potential channel 4 (Mus musculus) (UniProt Q9QUQ5); assay: inhibitors of mouse TRPC4 channel, confirmation, cell-based, Fluo4, HEK293 TRPC4beta/mu-opioid (AID 2636;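 active = calcium signal cut by more than 3 SD below the full-agonist control yet still positive, in both repeats and the earlier primary screen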); settings: DAMGO, Fluo4 calcium flux, at 10 µM; hits give high values
Sequence of Short transient receptor potential channel 4 (Mus musculus) (Q9QUQ5 whole entry, looked up): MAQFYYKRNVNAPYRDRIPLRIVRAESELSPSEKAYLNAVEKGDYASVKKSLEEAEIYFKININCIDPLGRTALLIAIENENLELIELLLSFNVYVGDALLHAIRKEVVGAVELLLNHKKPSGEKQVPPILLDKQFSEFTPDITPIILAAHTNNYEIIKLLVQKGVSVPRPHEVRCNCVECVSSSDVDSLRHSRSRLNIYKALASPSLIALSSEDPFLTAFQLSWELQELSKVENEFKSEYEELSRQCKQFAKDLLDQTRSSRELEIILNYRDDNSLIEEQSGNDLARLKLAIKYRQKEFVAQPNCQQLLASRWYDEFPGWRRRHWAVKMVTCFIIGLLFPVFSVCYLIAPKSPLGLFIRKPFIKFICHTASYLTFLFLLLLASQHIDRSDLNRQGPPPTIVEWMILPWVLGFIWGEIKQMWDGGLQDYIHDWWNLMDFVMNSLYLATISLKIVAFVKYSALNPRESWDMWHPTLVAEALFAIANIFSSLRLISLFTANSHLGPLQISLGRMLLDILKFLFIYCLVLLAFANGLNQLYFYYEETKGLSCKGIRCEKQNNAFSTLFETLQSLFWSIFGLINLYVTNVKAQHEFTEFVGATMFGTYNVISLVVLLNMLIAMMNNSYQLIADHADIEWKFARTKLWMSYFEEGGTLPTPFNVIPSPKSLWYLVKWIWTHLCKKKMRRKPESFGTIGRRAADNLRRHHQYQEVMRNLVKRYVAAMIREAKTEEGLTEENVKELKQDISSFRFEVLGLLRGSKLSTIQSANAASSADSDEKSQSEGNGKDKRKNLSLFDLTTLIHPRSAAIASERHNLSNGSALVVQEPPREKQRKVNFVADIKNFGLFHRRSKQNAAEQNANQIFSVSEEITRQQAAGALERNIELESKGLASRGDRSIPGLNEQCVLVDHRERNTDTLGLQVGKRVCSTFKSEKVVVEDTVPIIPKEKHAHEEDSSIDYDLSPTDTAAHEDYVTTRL

[6] = molecular target: Short transient receptor potential channel 4 (Mus musculus) (UniProt Q9QUQ5); assay: inhibitors of mouse TRPC4 channel, confirmation, cell-based, second round, Fluo4, HEK293 TRPC4beta/mu-opioid, 1 µM (AID 2637;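 active = calcium signal ratio cut to more than 3 SD under the fully stimulated control mean yet still positive, in both repeats and the primary screen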;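 as to inhibition: percent of integrated ratio relative to wells lacking test compound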); settings: Fluo4 calcium flux, DAMGO, at 1 µM; hits give high values
[7] = molecular target: Short transient receptor potential channel 4 (Mus musculus) (UniProt Q9QUQ5); assay: mouse TRPC4 channel activators, dose response, cell-based, HEK293 TRPC4/mu-opioid, Fluo-4 calcium (AID 434937;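 active = primary screen activator hit with a dose response curve and TRPC4 channel activation at any tested dose; inactive = no activation, no dose response, or not a primary hit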)
[8] = molecular target: Short transient receptor potential channel 4 (Mus musculus) (UniProt Q9QUQ5); assay: TRPC4 positive allosteric modulators, dose response, cell-based, HEK293 TRPC4/mu-opioid, Fluo-4 calcium, EC20 DAMGO (AID 434941);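 also: calcium entry triggered by an EC20 dose of DAMGO at the co-expressed mu-opioid receptor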
[9] = molecular target: Short transient receptor potential channel 4 (Mus musculus) (UniProt Q9QUQ5); assay: mouse TRPC4 channel inhibitors, dose response, cell-based, HEK293 TRPC4/mu-opioid, Fluo-4 calcium (AID 434942;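 active = primary screen inhibitor hit that blocks the TRPC4 channel at some tested dose, yielding a dose curve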)
[10] = molecular target: Short transient receptor potential channel 6 (Mus musculus) (UniProt Q61143); assay: inhibition of mouse TRPC6 channel, confirmation, selectivity assay for TRPC4 inhibitor project, cell-based, HEK293, membrane potential dye, duplicate (AID 434948;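 active = active in primary screen and both duplicates, each dropping signal beyond three positive-control SD with fluorescence still positive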); settings: HEK293 TRPC6, membrane potential dye fluorescence, at 10 µM, stimulated with maximal-effect acetylcholine; hits give high values
Sequence of Short transient receptor potential channel 6 (Mus musculus) (Q61143 whole entry, looked up): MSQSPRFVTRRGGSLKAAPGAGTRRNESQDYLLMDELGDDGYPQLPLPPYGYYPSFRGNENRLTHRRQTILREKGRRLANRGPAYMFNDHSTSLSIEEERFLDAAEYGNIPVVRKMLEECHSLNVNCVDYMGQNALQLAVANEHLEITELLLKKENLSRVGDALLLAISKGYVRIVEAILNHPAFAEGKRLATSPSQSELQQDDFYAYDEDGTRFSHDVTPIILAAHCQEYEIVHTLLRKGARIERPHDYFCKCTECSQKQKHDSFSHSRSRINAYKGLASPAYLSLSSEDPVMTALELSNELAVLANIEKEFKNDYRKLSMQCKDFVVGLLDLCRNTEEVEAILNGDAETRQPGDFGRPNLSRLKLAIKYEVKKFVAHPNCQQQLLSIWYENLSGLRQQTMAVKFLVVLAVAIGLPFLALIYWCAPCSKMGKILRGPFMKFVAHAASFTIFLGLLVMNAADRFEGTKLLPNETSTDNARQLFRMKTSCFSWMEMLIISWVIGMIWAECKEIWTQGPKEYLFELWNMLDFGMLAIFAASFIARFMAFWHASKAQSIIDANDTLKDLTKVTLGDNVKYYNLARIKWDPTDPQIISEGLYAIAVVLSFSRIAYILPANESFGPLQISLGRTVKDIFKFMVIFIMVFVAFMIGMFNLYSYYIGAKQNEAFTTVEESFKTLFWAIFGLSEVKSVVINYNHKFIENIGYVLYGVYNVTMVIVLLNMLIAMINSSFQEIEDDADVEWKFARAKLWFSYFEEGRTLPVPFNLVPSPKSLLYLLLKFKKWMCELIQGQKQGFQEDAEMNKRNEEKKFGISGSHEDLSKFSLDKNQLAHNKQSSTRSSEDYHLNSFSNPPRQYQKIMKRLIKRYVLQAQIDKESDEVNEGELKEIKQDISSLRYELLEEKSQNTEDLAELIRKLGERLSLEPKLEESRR

[11] = molecular target: Short transient receptor potential channel 6 (Mus musculus) (UniProt Q61143); assay: activation of mouse TRPC6 channel, confirmation, selectivity assay for TRPC4 activator project, cell-based, HEK293, membrane potential dye, duplicate (AID 434950;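 active = membrane potential signal rise above negative control mean plus 3 SD in both duplicates, also active in the earlier TRPC4 screen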;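 as to activation: 0% = buffer only wells and 100% = acetylcholine maximal-effect wells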); settings: HEK293 TRPC6, membrane potential fluorescence, at 10 µM; hits give high values
[12] = molecular target: Short transient receptor potential channel 6 (Mus musculus) (UniProt Q61143); assay: TRPC6 potentiation by TRPC4 potentiator hits, confirmation, selectivity assay for TRPC4 potentiator project, HEK293 cells, membrane potential dye, duplicate (AID 434952;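 active = compound raising the membrane signal above positive-control mean plus 3 SD in both repeats, and a primary screen hit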); settings: HEK293 TRPC6, membrane potential dye fluorescence, at 10 µM, maximal acetylcholine added after compound; hits give high values
[13] = molecular target: Short transient receptor potential channel 4 (Mus musculus) (UniProt Q9QUQ5); assay: calcium flux activators in TRPC4/5HT1a cells, counter-screen for TRPC4 activator project, cell-based, second counter screen, HEK293 TRPC4/5HT1a, Fluo-4 (AID 434977;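 active = calcium signal rise above buffer-control mean plus 5 SD in both duplicates, and also a hit in the primary screen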;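 as to activation: plate controls were assay buffer for no effect and maximal serotonin response for full effect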); settings: Fluo-4 calcium flux, at 10 µM; hits give high values
[14] = calcium flux inhibitors in TRPC4/5HT1a cells, confirmation, counter-screen for TRPC4 inhibitor project, cell-based, second counter screen, HEK293 TRPC4/5HT1a, Fluo-4 (AID 434978;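 active = primary screen active whose calcium signal fell more than 3 SD beyond the full-serotonin control mean in both duplicate plates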;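 as to outcome: serotonin given first at submaximal then at maximal dose after compound preincubation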); settings: Fluo-4 calcium flux, at 10 µM, serotonin added to trigger calcium flux; hits give high values
[15] = tested on: TRPC4 (mouse), co-expressed with 5HT1a in HEK293; assay: calcium flux potentiators in TRPC4/5HT1a cells, confirmation, counter-screen for TRPC4 potentiator project, cell-based, second counter screen, HEK293 TRPC4/5HT1a, Fluo-4 (AID 434979;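 active = signal rise over 3 SD above mean of control wells given weak agonist, in both repeats and first screen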); settings: Fluo-4 calcium flux, at 10 µM, serotonin added at its EC20 dose; hits give high values
[16] = calcium flux activation in mu-opioid HEK293 cells, confirmation, counter-screen for TRPC4 activator project, cell-based, HEK293 mu-opioid receptor line (AID 449723;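 active = hit in primary screen, with calcium signal over 5 SD above buffer well mean in both duplicates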;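 also: counter screen cells carry the mu-opioid receptor alone and lack TRPC4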); settings: Fluo-4 calcium fluorescence, at 10 µM; hits give high values
[17] = calcium flux enhancement in mu-opioid HEK293 cells, confirmation, counter-screen for TRPC4 allosteric potentiator project, cell-based, HEK293 mu-opioid receptor line (AID 449724;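 active = calcium signal rise more than 3 SD above the low-dose agonist control mean, in both duplicate plates and the primary screen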); settings: Fluo-4 calcium flux, at 10 µM, compound added before EC20 DAMGO stimulus; hits give high values

COc1ccc(CNCC(O)(c2ccccc2)c2ccccc2)cc1OC
inactive: outcome [1] | outcome [2] | outcome [3] | outcome [4] | outcome [5] | outcome [6] | outcome [7] | outcome [8] | outcome [9] | outcome [10] | outcome [11] | outcome [12] | outcome [13] | outcome [14] | outcome [15] | outcome [16] | outcome [17]

CCOC(=O)c1c(NC(NC(C)=O)C(Cl)(Cl)Cl)sc2c1CCCC2 (stereo not drawn)
inactive: outcome [1] | outcome [2] | outcome [3] | outcome [4] | outcome [5] | outcome [6] | outcome [7] | outcome [8] | outcome [9] | outcome [10] | outcome [11] | outcome [12] | outcome [13] | outcome [14] | outcome [16] | outcome [17]
active: potentiation [15] 7.17%

CCCN(C(=O)COC(=O)C12CCC(=O)N1c1ccccc1S2)c1c(N)n(Cc2ccccc2)c(=O)[nH]c1=O (stereo not drawn)
active: inhibition [5] 52% | activation [11] 28%
inactive: outcome [1] | outcome [2] | outcome [3] | outcome [4] | outcome [6] | outcome [7] | outcome [8] | outcome [9] | outcome [10] | outcome [12] | outcome [13] | outcome [14] | outcome [15] | outcome [16] | outcome [17]

Cc1ccc(-n2c(C)cc(C)c(C#N)c2=O)cc1Cl
active: activation [13] 11.4%
inactive: outcome [1] | outcome [2] | outcome [3] | outcome [4] | outcome [5] | outcome [6] | outcome [7] | outcome [8] | outcome [9] | outcome [10] | outcome [11] | outcome [12] | outcome [14] | outcome [15] | outcome [16] | outcome [17]

CCCSc1nc(C)cc(C)c1S(=O)(=O)c1ccccc1C
inactive: outcome [1] | outcome [2] | outcome [3] | outcome [4] | outcome [5] | outcome [6] | outcome [7] | outcome [8] | outcome [9] | outcome [10] | outcome [11] | outcome [12] | outcome [13] | outcome [14] | outcome [15] | outcome [16] | outcome [17]

Cc1ccc(/C=N/NC(=S)NC2CCCCC2)o1
inactive: outcome [1] | outcome [2] | outcome [3] | outcome [5] | outcome [6] | outcome [7] | outcome [8] | outcome [9] | outcome [10] | outcome [11] | outcome [12] | outcome [13] | outcome [14] | outcome [16] | outcome [17]
active: potentiation [4] 66% | potentiation [15] 85.1%

O=c1c2ccccc2oc2nc(C3CCCCC3)n(Cc3ccco3)c(=O)c12
inactive: outcome [1] | outcome [2] | outcome [5] | outcome [6] | outcome [7] | outcome [8] | outcome [9] | outcome [10] | outcome [11] | outcome [12] | outcome [13] | outcome [14] | outcome [16] | outcome [17]
active: potentiation [3] 10% | potentiation [4] 11% | potentiation [15] 30.7%

OC1(c2ccc(Cl)cc2)CN(c2ccccc2)C2=[N+]1CCS2 (stereo not drawn)
inactive: outcome [1] | outcome [2] | outcome [3] | outcome [4] | outcome [5] | outcome [6] | outcome [7] | outcome [8] | outcome [9] | outcome [10] | outcome [12] | outcome [13] | outcome [14] | outcome [15] | outcome [16] | outcome [17]
active: activation [11] 38%

NS(=O)(=O)c1ccc(Oc2ccc(S(N)(=O)=O)cc2)cc1
inactive: outcome [1] | outcome [2] | outcome [3] | outcome [4] | outcome [5] | outcome [6] | outcome [7] | outcome [8] | outcome [9] | outcome [10] | outcome [11] | outcome [12] | outcome [13] | outcome [14] | outcome [15] | outcome [16] | outcome [17]

C=CCNC(=S)N/N=C/c1ccc(C(C)(C)C)cc1
inactive: outcome [1] | outcome [2] | outcome [3] | outcome [4] | outcome [7] | outcome [8] | outcome [9] | outcome [10] | outcome [11] | outcome [12] | outcome [13] | outcome [14] | outcome [15] | outcome [16] | outcome [17]
active: inhibition [5] 79% | inhibition [6] 41%

Cn1c(=O)n(CCCO)c(=O)c2c1nc1n2CCCN1Cc1ccccc1
inactive: outcome [1] | outcome [2] | outcome [3] | outcome [4] | outcome [7] | outcome [8] | outcome [9] | outcome [10] | outcome [11] | outcome [12] | outcome [13] | outcome [15] | outcome [16] | outcome [17]
active: inhibition [5] 86% | inhibition [6] 46% | inhibition [14] 28.4%

Cc1c(C(=O)NCCc2ccccc2)oc2ccccc12
active: potentiation [4] 61% | potentiation [15] 45.7%
inactive: outcome [1] | outcome [2] | outcome [3] | outcome [5] | outcome [6] | outcome [7] | outcome [8] | outcome [9] | outcome [10] | outcome [11] | outcome [12] | outcome [13] | outcome [14] | outcome [16] | outcome [17]

N#Cc1ccc(OCC(O)CN2CCN(c3ncc(C(F)(F)F)cc3Cl)CC2)cc1 (stereo not drawn)
inactive: outcome [1] | outcome [2] | outcome [4] | outcome [5] | outcome [6] | outcome [7] | outcome [8] | outcome [9] | outcome [10] | outcome [11] | outcome [12] | outcome [13] | outcome [14] | outcome [16] | outcome [17]
active: potentiation [3] 8% | potentiation [15] 12.6%

COC(=O)C1=C(CCc2ccccc2)NC(=O)NC1c1ccc(Cl)cc1 (stereo not drawn)
inactive: outcome [1] | outcome [2] | outcome [3] | outcome [5] | outcome [6] | outcome [7] | outcome [8] | outcome [9] | outcome [10] | outcome [11] | outcome [12] | outcome [13] | outcome [14] | outcome [16] | outcome [17]
active: potentiation [4] 35% | potentiation [15] 39.7%
